Glioma ERSR ind: inducers of ER stress response in human glioma cells; U87-MG GRP78 promoter luciferase reporter, 16 h; Potency, µM, usual class: activators; 420,000 compounds, 0.02% hits; AID 602332; active = well fitted activation curve with a large enough effect; note: series mostly up to about 76 µM; nearly all actives have a fitted effect of over 35% in size
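Stably transfected U87-MG human glioma cells carrying a GRP78-based luminescent sensor were seeded at 1000 cells/well, pin-dosed with compounds and incubated 16 h. Luciferase reagent was then added, and end-point luminescence was read after 10 min at room temperature.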
D1 agonist: agonists of human D1 dopamine receptor; 360,000 compounds, 1% hits; P21728; activation, % at 2 µM; HEK293 T-REx D1 cells, calcium flux, agonist mode; AID 504660
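Inducible HEK293 T-REx D1 cells, force-coupled to calcium signalling, were plated at 4000 cells/well with tetracycline and held overnight at 30 C. After no-wash calcium dye loading, compound-evoked calcium rise over 180 s flagged agonists.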
D1 potentiator: potentiators of human D1 dopamine receptor. P21728. HEK293 TREx D1 cells, calcium flux, dopamine EC20 potentiation. potentiation, % at 10 µM. 360,000 compounds, 0.036% hits. AID 504651; in the data active = potentiation above about 30%
TRHR enhancer: allosteric enhancers of human TRH receptor | P34981 | TRHR cells, fluo-8 calcium fluorescence, EC20 TRH enhancement | enhancement, % at 2 µM | 360,000 compounds, 0.66% hits | AID 493056; in the data active = enhancement above about 30%
Target sequence (P34981 whole entry, looked up): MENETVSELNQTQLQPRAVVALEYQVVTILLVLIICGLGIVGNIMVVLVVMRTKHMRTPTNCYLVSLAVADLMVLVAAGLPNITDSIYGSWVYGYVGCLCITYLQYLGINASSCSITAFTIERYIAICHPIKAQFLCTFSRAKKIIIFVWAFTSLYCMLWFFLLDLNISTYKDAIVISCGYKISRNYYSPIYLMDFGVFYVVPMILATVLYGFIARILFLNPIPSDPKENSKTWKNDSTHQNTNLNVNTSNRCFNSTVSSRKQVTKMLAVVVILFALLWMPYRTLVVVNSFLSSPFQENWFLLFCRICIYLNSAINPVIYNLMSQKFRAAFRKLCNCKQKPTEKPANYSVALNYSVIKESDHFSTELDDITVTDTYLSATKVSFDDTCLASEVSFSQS
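Enhancer read-out: after compound pinning and an initial kinetic agonist-mode read, an EC20 of TRH (10 nM final) was injected and fluo-8 calcium signal (Ex 480/Em 530) followed at 1 s/cycle for 100 cycles in TRHR-expressing cells.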
TRHR agonist: TRH receptor (human) agonism | 360,000 compounds, 0.18% hits | activation, % at 2 µM | AID 493084 | TRHR cells, calcium flux fluo-8, FDSS agonist mode | P34981
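In this calcium-flux screen, cells bearing human TRHR are dye-loaded with fluo-8, baselined for 10 cycles, then exposed to library compounds; positive kinetic calcium responses during the agonist phase mark hits, with TRH as control.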
D1 antag: human D1 dopamine receptor antagonism; HEK293 TREx D1 cells, calcium flux, dopamine EC80; hits give low values; activity change, negative = inhibition, % at 10 µM; 360,000 compounds, 3.2% hits; AID 504652; in the data active = activity change below about -30%
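Cells carrying a force-coupled, tetracycline-inducible human D1 receptor report calcium flux. Each well gets a 10 s baseline, compound with 180 s monitoring, then an EC80 dopamine stimulus with a second 180 s kinetic read.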
Each line names hits and unclear results; the compound was inactive in the other large screens; ! = a repeat was not active. In the library only some 4% were active in any assay of this set; here they are far more common. Cut-off read from the data, not from the text of the source, unless noted: active = activation above about 30%; inactive = the rest.

COc1ccc(/C=N/NC(=O)CN(Cc2ccccc2)S(=O)(=O)c2ccc3c(c2)OCCO3)cc1	none
N#Cc1nc(COc2ccccc2Cl)oc1N1CCCC1	D1 antag -30.8
Cc1ccccc1SCCNC(=O)c1ccccc1Br	TRHR enhancer 32.8
NC(=O)c1cc2ccccc2oc1=NCc1ccccc1	none
OCCN1CCN(C2Cc3cc(Cl)ccc3Sc3ccc(Cl)cc32)CC1 (configuration not stated) (tested in a mixture with another compound)	D1 antag -86
CCN(c1ccccc1)S(=O)(=O)c1cc(C(=O)Nc2ccc(Br)cc2)ccc1F	D1 antag -36.8!
CCC(C(=O)OCC(=O)Nc1ccc(SC(F)F)cc1)c1ccccc1 (configuration not stated)	D1 antag -36
COc1ccc(Nc2sc(C(=O)c3ccc(Cl)cc3)c(N)c2C(=O)Nc2ccccc2OC)cc1	Glioma ERSR ind inconclusive, D1 agonist 78, D1 antag -50
C#CCOCCOCCOCCNc1nc(N2CCN(C(=O)CCCCCCCCCCNC(=O)[C@H](CCCCN)n3cc(CCO)nn3)CC2)nc(N2CCN(C(=O)CCCCCCCCCCNC(=O)[C@H](CCCCN)n3cc(CCCC(=O)O)nn3)CC2)n1	none
C=CCN(C(=O)CCS(=O)(=O)c1cccc2nsnc12)c1ccccc1	none
COC(=O)c1cc(-c2ccccc2)n[nH]1	none
CCc1ccccc1N(CC)C(=O)CCc1nc(-c2ccc(C)cc2)no1	D1 agonist 34
Cc1c(C(=O)N2CCCCCC2)c(S(=O)(=O)Nc2cccc(C#N)c2)c(C)n1C	none
Cc1noc(C)c1CSCC(=O)Nc1nc(-c2ccc(F)c(F)c2)cs1	D1 antag -43
CC(=O)Oc1ccc(C(=O)Cc2ccc3ccccc3n2)c(O)c1C	D1 agonist 32
O=C(O)/C=C/c1cccc(B(O)O)c1	none (no result: D1 agonist, D1 potentiator, TRHR enhancer, TRHR agonist, D1 antag)
Cc1c(C)c2c(OCC(=O)NCc3ccccn3)cc3c(c2oc1=O)CCC(C)(C)O3	none
Cc1nnc(SCCn2c(N3CCCC(C)C3)nc3c2c(=O)[nH]c(=O)n3C)s1 (configuration not stated)	none
Cc1ccc(C(c2nnnn2C2CCCCC2)N2CCc3ccccc32)cc1 (configuration not stated)	D1 antag -34.2
CC1(C)CC(=O)c2cc(C(=O)Nc3ccccc3)c(=O)[nH]c2C1	none (no result: D1 agonist, D1 potentiator, TRHR enhancer, TRHR agonist, D1 antag)
CCOC(=O)N/N=C1/C[C@@H](O)[C@@H](O)[C@@H]2[C@H]3C(=O)N(c4ccc(F)cc4F)C(=O)[C@@H]3CC[C@H]12	none (no result: D1 agonist, D1 potentiator, TRHR enhancer, TRHR agonist, D1 antag)
CCOC(=O)c1sc(NC(=O)CSc2nc3c(cc2C#N)CCCCCC3)c(C#N)c1C	D1 agonist 42
CCn1c(SCC(=O)N(C)c2c(N)n(Cc3ccccc3)c(=O)[nH]c2=O)nc2ccccc21	TRHR enhancer 31
COc1ccc(NC(C)=O)cc1S(=O)(=O)N(C)Cc1c(C)nn(-c2ccccc2)c1C	D1 antag -32.8
Cc1cc(C)c(OCCN2CCCC2)c(Cl)c1	D1 antag -59
COc1cccc(NC(=O)COc2ccc(C(=S)N3CCN(C)CC3)cc2OC)c1	D1 antag -31
Cc1nn(C)c(Cl)c1CN1CCCC(C(=O)Nc2cccc(-n3cccn3)c2)C1 (configuration not stated)	D1 antag -35
Cc1ccc(NS(=O)(=O)c2ccc(NC(=O)C3CCCO3)cc2)cc1 (configuration not stated)	D1 agonist 39
Cc1cc(C)nc(N/N=C/C2=C(N3CCOCC3)C(=C/c3ccccc3)/CC2)n1	D1 antag -44.6
N=c1c2c(-c3ccccc3)c(-c3ccccc3)n(Cc3ccccc3)c2ncn1CCO	D1 agonist 218, D1 potentiator 46
CCC(C)NC(=O)c1ccc(NS(=O)(=O)c2ccc3[nH]c(=O)[nH]c3c2)cc1 (configuration not stated)	D1 antag -33
CCN1CCN(C(=O)CCS(=O)(=O)c2cc3c(cc2Cl)NC(=O)CO3)CC1	none
COc1cccc(CN2CCC2(C)C(=O)NCCc2ccccn2)c1OC (configuration not stated)	none (no result: D1 agonist, D1 potentiator, TRHR enhancer, TRHR agonist, D1 antag)
C=CCC(=O)OCC(=O)Nc1ccc(Oc2ccccc2)cc1	D1 antag -35.2 (no result: Glioma ERSR ind)
Cc1ccc(-n2nc3c(c2NC(=O)c2ccc(OC(C)C)cc2)CS(=O)C3)cc1 (configuration not stated)	none
COc1ccc(OC)c(C(=O)COC(=O)C(CCSC)NC(=O)COc2ccccc2)c1 (configuration not stated)	none
CCOc1ccccc1CN1CCCC(CNC(=O)Cc2ccc(OC)cc2)C1 (configuration not stated)	none
Cc1cc(C)nc(/N=C(\N)Nc2ccc(-c3ccccc3)cc2)n1	D1 agonist 33.6
c1ccc(CNc2ncncc2-c2ccc3c(c2)OCO3)cc1	none (no result: D1 agonist, D1 potentiator, TRHR enhancer, TRHR agonist, D1 antag)
CC(=O)Nc1ccc(N/C(N)=N/c2nc(C)cc(C)n2)cc1	none
COc1ccc(CCNC(=O)C(=O)NCC2OCCN2S(=O)(=O)c2ccc3c(c2)OCCO3)cc1 (configuration not stated)	none
COc1ccc(C)cc1N/C(N)=N/c1nc(C)cc(C)n1	D1 antag -74.5
O=c1oc(-c2ccc(C(F)(F)F)cc2)nn1Cc1cc(Cl)ccc1O	none (no result: D1 agonist, D1 potentiator, TRHR enhancer, TRHR agonist, D1 antag)
CC(CNC(=O)c1cc(-c2ccccc2)n[nH]1)c1ccccc1 (configuration not stated)	D1 antag -51
COc1ccc(-c2noc(CN(C)CCC3CCCCO3)n2)cc1 (configuration not stated)	none
CCCS(=O)(=O)NC(=O)C1(C)CCN(C(=O)c2ccc3ccccc3c2)C1 (configuration not stated)	none (no result: D1 agonist, D1 potentiator, TRHR enhancer, TRHR agonist, D1 antag)
N#Cc1c(C(F)(F)F)cc(-c2ccc(F)cc2)nc1SCC(=O)O	none
COCCOc1cc(NC(=O)CS(=O)CC(=O)N(C)C)c(Cl)cc1Cl (configuration not stated)	none
Cc1ccc2nc(-c3sc4nc(C)ccc4c3N)[nH]c2c1	D1 antag -38.2
S=C(NCc1ccc(Cl)cc1)Nc1ccccc1	none
CN(C)c1ccc(NC(=O)Nc2ccc3snnc3c2)cc1	D1 antag -48
Cc1ccc(C(=O)NCCc2nnc3ccc(SCC(=O)N4CCCCC4)nn23)cc1	TRHR enhancer 33
CCOc1ccc(CCNC(=O)c2c3c(nc4ccccc24)C(=O)N(C2CCCCC2)C3)cc1	none
Cc1ccnc2nc(NC(=O)c3ccccc3Cl)nn12	none
COc1ccc(-n2c(=O)c3c4c(sc3n(CC(=O)N3CCCCC3C)c2=O)CCC4)c(OC)c1 (configuration not stated)	D1 antag -71.3
COc1ccc(-c2cn3c(C)c(C(=O)Nc4cccc(C)n4)sc3n2)cc1	D1 antag -59
OC(Cc1ccccc1)c1ncc(-c2ccc3ccccc3c2)[nH]1 (configuration not stated)	none (no result: D1 agonist, D1 potentiator, TRHR enhancer, TRHR agonist, D1 antag)
CC12CCC(=O)N1C(C(=O)N1CCN(c3cccc(Cl)c3)CC1)CS2 (configuration not stated)	D1 antag -61 (no result: D1 potentiator)
O=C(C[N+]1(CCO)CCOCC1)c1cccc2ccccc12	none (no result: D1 agonist, D1 potentiator, TRHR enhancer, TRHR agonist, D1 antag)
